Experimental findings from paper PMC7862700, “An all-to-all approach to the identification of sequence-specific readers for epigenetic DNA modifications on cytosine” are described below.

What all share (experiment): DAPPL (digital affinity profiling via proximity ligation, sequencing); 10 mM Tris-HCl pH 7.5, 50 mM NaCl, 1 mM DTT, 4% glycerol, room temperature, 30 min; GST-TFs on glutathione beads, 16-mer random dsDNA library, 0.1% formaldehyde crosslink after washing; high values mean tight binding
Test [1] has as its target T1, FEV (Homo sapiens, UniProt Q99581 1-238).
T1 sequence: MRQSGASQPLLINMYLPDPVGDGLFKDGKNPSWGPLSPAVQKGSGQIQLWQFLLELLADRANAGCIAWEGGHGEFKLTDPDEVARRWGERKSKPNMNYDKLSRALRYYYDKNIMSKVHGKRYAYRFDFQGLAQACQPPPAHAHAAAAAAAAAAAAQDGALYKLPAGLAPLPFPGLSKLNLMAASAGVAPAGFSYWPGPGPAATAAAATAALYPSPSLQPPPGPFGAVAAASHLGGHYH
The following applies: protein: recombinant; tags: N-terminal GST; dsDNA, one strand shown. The gist of the method:
(§1)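 In yeast, human transcription factors were expressed with a GST fusion, then pulled down on glutathione beads and given DNA barcodes. Pooled with a tag-only sample, they were exposed to 200 nmole of a 16-mer random double-stranded DNA library (Tris/NaCl/DTT/glycerol buffer, room temperature, 30 min), washed, crosslinked with 0.1% formaldehyde, proximity-ligated using BsaI/T4 ligase for 1 h at 37 °C, PCR-amplified and read on an Illumina NextSeq500. Each hexamer's frequency of reads for a factor, divided by the matching frequency for the tag-only sample, gives the binding signal.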

Test [2] has as its target ETV5 (Homo sapiens, UniProt P41161 1-510). The conditions noted are these: protein: recombinant; tags: N-terminal GST; dsDNA, one strand shown. The gist of the method: as §1
In test [3] the target is HSF1 (Homo sapiens, UniProt Q00613 1-529). The conditions noted are these: protein: recombinant; tags: N-terminal GST; chain copies: 3; dsDNA, one strand shown. A digest of the protocol:
as §1

Test [4] has as its target T2, SPIC (Homo sapiens, UniProt Q8N5J4 1-248).
T2 sequence: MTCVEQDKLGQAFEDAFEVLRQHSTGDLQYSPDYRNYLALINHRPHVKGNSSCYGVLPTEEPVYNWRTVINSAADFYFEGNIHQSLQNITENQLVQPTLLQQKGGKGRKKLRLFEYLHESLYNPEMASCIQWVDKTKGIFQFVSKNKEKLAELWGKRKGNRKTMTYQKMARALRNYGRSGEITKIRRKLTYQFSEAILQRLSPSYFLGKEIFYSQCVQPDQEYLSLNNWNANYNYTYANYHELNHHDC
The conditions noted are these: protein: recombinant; tags: N-terminal GST; dsDNA, one strand shown. A digest of the protocol:
as §1

In test [5] the target is ELF4 (Homo sapiens, UniProt Q99607 1-663). The conditions noted are these: protein: recombinant; tags: N-terminal GST; dsDNA, one strand shown. The gist of the method:
as §1

For test [6], the target named is T3, ELK4 (Homo sapiens, UniProt P28324-2 1-405).
T3 sequence: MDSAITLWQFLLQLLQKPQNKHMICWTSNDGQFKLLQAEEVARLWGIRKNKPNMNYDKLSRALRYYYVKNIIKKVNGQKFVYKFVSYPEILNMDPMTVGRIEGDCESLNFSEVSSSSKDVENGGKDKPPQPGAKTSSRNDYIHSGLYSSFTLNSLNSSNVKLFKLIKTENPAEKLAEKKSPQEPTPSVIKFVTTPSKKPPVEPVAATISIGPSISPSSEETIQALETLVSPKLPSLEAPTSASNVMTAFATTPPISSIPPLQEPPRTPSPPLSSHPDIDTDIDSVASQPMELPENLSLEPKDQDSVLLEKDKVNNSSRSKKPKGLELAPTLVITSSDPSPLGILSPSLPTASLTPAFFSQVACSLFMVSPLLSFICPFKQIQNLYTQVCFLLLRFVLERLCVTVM
The following applies: protein: recombinant; tags: N-terminal GST; dsDNA, one strand shown. A digest of the protocol:
as §1

Test [7] concerns the target T4, ETV2 (Homo sapiens, UniProt O00321 1-342).
T4 sequence: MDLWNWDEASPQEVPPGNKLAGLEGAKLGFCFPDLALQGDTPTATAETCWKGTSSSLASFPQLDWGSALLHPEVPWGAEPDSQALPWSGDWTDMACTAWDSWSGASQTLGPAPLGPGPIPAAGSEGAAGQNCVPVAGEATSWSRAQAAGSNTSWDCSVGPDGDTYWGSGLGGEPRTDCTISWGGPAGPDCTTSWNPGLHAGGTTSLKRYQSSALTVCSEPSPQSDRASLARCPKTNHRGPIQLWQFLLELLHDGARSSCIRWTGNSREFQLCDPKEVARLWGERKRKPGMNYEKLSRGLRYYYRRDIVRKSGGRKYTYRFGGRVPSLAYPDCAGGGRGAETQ
The conditions noted are these: protein: recombinant; tags: N-terminal GST; dsDNA, one strand shown. The gist of the method: as §1

For test [8], the target named is T5, ELF3 (Homo sapiens, UniProt P78545 1-371).
T5 sequence: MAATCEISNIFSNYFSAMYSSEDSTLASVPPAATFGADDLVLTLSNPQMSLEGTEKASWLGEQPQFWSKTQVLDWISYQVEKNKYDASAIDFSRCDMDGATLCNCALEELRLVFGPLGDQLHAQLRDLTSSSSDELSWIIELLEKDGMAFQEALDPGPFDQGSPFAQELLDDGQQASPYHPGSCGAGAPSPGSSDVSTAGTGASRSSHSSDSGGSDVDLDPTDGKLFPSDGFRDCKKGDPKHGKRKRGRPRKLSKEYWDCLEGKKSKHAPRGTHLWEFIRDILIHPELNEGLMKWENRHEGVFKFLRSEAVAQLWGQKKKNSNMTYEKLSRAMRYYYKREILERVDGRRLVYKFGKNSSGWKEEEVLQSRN
The following applies: protein: recombinant; tags: N-terminal GST; dsDNA, one strand shown. A digest of the protocol: as §1

Test [9] addresses CRX (Homo sapiens, UniProt O43186 1-299). The conditions noted are these: protein: recombinant; tags: N-terminal GST; dsDNA, one strand shown. The gist of the method: as §1
Test [10] has as its target ETV1 (Homo sapiens, UniProt P50549 1-477). The conditions noted are these: protein: recombinant; tags: N-terminal GST; dsDNA, one strand shown. The gist of the method:
as §1

The target of test [11] is T6, ERF (Homo sapiens, UniProt P50548 1-548).
T6 sequence: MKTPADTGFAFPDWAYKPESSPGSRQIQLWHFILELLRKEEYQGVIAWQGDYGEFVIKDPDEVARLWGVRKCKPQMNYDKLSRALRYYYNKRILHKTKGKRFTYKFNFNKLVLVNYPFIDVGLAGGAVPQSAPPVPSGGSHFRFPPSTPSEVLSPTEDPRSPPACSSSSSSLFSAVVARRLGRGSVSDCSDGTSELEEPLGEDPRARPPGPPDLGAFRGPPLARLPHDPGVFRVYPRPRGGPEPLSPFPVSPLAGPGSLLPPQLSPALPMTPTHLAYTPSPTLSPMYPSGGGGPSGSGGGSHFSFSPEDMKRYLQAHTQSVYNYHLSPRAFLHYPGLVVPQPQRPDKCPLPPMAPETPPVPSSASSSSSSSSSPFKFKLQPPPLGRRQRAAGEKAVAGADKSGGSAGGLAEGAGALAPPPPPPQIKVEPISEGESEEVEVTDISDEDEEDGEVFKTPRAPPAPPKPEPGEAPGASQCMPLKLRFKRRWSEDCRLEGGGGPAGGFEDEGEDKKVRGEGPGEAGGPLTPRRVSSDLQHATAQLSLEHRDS
The conditions noted are these: protein: recombinant; tags: N-terminal GST; dsDNA, one strand shown. A digest of the protocol:
as §1

The target in test [12] is T7, ETV3L (Homo sapiens, UniProt Q6ZN32 1-361).
T7 sequence: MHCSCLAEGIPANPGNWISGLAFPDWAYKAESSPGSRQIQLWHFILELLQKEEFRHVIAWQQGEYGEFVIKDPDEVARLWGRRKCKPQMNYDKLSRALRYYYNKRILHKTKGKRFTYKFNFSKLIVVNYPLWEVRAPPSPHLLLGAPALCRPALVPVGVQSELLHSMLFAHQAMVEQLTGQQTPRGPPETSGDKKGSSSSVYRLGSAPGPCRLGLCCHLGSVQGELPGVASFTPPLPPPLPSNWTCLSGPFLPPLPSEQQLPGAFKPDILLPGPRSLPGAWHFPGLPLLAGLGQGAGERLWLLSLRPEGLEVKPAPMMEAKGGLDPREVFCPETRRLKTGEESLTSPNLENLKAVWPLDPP
The following applies: protein: recombinant; tags: N-terminal GST; dsDNA, one strand shown. The gist of the method:
as §1

The target of test [13] is T8, ETS2 (Homo sapiens, UniProt P15036 1-469).
T8 sequence: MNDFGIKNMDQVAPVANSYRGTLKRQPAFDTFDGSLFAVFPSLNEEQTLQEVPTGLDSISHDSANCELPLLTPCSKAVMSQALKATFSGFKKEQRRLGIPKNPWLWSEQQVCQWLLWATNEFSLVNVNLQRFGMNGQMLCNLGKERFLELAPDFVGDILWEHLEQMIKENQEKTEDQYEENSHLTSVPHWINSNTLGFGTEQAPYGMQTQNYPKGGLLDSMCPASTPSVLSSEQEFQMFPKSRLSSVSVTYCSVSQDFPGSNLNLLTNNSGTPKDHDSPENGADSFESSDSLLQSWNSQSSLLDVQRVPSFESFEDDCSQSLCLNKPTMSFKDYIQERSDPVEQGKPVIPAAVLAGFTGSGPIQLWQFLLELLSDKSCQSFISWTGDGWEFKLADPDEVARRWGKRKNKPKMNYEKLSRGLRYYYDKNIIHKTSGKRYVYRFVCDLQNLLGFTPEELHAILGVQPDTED
The following applies: protein: recombinant; tags: N-terminal GST; dsDNA, one strand shown. A digest of the protocol:
as §1

Test [14] addresses T9, SPDEF (Homo sapiens, UniProt O95238 1-335).
T9 sequence: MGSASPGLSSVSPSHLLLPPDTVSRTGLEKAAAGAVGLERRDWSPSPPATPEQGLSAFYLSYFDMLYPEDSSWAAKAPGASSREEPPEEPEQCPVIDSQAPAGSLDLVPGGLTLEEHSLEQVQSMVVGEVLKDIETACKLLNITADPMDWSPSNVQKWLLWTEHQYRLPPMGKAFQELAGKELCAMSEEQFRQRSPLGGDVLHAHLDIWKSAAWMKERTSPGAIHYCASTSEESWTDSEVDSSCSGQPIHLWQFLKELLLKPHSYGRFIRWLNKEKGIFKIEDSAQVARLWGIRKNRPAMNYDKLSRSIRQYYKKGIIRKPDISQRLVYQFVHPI
The following applies: protein: recombinant; tags: N-terminal GST; dsDNA, one strand shown. A digest of the protocol:
as §1

Test [15] concerns the target T10, ETV7 (Homo sapiens, UniProt Q9Y603 1-341).
T10 sequence: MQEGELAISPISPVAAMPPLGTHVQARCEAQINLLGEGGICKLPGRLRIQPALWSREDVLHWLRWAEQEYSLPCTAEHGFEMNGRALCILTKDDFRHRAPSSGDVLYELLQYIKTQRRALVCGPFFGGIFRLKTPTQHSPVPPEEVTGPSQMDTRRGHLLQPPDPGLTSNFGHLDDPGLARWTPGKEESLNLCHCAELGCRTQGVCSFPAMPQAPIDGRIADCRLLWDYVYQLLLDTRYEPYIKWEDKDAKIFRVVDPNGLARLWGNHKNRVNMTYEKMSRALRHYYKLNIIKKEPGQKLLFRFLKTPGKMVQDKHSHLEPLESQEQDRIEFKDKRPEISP
The conditions noted are these: protein: recombinant; tags: N-terminal GST; dsDNA, one strand shown. A digest of the protocol: as §1

In test [16] the target is T11, ELF5 (Homo sapiens, UniProt Q9UKW6-2 1-255).
T11 sequence: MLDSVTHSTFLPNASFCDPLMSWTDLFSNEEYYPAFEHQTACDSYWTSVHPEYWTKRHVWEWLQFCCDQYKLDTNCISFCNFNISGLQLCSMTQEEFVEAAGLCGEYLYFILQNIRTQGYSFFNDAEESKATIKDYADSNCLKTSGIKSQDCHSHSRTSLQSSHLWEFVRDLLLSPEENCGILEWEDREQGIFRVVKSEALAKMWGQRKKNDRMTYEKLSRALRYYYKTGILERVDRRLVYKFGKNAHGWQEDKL
The conditions noted are these: protein: recombinant; tags: N-terminal GST; dsDNA, one strand shown. A digest of the protocol:
as §1

Test [17] deals with T12, ETV3 (Homo sapiens, UniProt P41162-2 1-143).
T12 sequence: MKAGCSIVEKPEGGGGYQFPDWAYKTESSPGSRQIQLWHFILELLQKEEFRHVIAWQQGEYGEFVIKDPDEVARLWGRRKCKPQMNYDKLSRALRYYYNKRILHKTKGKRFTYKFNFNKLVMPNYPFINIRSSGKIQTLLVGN
The following applies: protein: recombinant; tags: N-terminal GST; dsDNA, one strand shown. The gist of the method: as §1

For test [18], the target named is ETV6 (Homo sapiens, UniProt P41212 1-452). The following applies: protein: recombinant; tags: N-terminal GST; dsDNA, one strand shown. The gist of the method: as §1
ETV6, sequence (P41212 whole entry): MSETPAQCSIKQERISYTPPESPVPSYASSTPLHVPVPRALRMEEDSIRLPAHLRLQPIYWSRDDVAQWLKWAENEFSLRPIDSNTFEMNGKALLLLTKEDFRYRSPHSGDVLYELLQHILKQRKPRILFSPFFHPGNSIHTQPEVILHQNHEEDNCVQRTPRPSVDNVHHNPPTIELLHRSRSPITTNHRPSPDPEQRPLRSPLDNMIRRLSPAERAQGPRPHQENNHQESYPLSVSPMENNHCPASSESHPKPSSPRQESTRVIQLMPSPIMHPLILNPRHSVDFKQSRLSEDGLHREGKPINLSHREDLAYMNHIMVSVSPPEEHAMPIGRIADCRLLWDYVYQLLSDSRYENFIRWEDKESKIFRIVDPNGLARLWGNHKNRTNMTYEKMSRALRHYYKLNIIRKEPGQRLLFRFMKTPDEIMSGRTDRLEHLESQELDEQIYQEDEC

HSF1, sequence (Q00613 whole entry): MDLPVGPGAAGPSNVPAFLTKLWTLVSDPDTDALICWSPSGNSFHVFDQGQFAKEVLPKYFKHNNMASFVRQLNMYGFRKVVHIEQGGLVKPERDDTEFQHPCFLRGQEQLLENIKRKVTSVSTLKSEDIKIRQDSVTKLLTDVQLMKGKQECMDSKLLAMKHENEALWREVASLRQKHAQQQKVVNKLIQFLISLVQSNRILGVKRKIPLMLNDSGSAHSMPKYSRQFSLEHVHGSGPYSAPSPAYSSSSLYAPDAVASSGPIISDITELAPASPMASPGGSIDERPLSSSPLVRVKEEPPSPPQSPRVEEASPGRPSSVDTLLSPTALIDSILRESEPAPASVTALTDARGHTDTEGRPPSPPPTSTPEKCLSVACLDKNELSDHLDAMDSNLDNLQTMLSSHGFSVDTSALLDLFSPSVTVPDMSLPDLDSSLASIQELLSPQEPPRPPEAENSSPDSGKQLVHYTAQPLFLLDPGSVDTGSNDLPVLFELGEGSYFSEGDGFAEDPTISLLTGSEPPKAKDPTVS
ETV5, sequence (P41161 whole entry): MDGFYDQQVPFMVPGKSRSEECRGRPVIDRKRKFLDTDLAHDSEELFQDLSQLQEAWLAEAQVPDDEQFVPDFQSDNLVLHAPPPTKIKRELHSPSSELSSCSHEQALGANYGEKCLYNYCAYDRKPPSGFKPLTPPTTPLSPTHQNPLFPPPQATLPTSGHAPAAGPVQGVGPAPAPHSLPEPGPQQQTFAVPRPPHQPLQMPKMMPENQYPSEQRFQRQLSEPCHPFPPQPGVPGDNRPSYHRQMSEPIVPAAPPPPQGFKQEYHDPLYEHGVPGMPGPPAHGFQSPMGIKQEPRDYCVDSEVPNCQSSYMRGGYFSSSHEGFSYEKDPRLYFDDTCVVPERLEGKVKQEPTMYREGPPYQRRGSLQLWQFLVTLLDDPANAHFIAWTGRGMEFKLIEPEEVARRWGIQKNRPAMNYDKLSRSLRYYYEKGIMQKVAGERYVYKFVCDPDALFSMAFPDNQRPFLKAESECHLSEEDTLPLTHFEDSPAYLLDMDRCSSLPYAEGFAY
CRX, sequence (O43186 whole entry): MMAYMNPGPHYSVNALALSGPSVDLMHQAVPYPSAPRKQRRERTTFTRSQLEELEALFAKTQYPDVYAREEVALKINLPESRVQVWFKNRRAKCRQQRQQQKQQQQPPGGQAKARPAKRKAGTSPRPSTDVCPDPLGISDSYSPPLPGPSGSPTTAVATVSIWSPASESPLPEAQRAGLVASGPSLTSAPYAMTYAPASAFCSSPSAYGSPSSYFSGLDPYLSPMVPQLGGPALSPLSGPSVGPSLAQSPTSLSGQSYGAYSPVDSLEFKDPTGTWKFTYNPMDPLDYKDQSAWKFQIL
ETV1, sequence (P50549 whole entry): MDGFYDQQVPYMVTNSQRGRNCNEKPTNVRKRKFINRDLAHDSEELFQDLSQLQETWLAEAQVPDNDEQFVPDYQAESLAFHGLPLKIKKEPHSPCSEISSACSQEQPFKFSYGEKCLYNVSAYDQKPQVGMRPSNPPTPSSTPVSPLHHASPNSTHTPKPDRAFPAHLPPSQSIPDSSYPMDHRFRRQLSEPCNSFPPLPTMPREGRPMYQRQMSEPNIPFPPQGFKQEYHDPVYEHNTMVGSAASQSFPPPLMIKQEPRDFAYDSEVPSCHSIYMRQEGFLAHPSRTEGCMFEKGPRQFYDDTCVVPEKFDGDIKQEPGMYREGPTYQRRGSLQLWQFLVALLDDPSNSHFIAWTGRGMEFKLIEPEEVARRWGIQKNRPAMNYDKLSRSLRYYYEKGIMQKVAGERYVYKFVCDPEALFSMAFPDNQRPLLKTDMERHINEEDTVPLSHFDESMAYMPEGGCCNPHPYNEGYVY
ELF4, sequence (Q99607 whole entry): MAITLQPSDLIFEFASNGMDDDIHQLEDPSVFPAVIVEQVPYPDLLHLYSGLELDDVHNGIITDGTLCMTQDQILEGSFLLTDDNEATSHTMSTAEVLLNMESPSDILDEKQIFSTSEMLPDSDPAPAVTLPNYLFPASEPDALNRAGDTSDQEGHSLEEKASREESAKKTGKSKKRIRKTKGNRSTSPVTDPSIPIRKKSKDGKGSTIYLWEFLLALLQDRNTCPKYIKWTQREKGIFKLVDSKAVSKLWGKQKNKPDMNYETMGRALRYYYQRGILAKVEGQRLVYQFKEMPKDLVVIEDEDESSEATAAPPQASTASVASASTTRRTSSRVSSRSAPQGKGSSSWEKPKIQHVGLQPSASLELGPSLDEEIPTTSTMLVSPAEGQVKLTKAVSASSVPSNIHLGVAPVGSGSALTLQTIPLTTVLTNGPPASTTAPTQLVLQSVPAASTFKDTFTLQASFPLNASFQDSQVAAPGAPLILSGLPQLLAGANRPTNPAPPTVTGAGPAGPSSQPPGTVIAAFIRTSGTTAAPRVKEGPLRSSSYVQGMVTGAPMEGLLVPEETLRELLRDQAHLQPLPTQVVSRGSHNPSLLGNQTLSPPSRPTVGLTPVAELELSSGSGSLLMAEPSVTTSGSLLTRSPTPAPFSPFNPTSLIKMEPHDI

As for AAATAA, the binding signal is 1.29 fold enrichment (6-mer frequency, TF over GST control) in test [1]; 1.37 fold enrichment (6-mer frequency, TF over GST control) in test [2]; 1.48 fold enrichment (6-mer frequency, TF over GST control) in [3]; 1.27 fold enrichment (6-mer frequency, TF over GST control) in [4]; 1.32 fold enrichment (6-mer frequency, TF over GST control) in test [5]; 1.34 fold enrichment (6-mer frequency, TF over GST control) in test [6]. The binding signal in test [7] was 1.28 fold enrichment (6-mer frequency, TF over GST control); in [8], 1.43 fold enrichment (6-mer frequency, TF over GST control); in test [9] it was 1.71 fold enrichment (6-mer frequency, TF over GST control); in test [10], 1.3 fold enrichment (6-mer frequency, TF over GST control); in [11] it was 1.38 fold enrichment (6-mer frequency, TF over GST control); in test [12] it was 1.26 fold enrichment (6-mer frequency, TF over GST control). Further, the binding signal is 1.39 fold enrichment (6-mer frequency, TF over GST control) in test [13]; 1.25 fold enrichment (6-mer frequency, TF over GST control) in [14]; 1.32 fold enrichment (6-mer frequency, TF over GST control) in [15]; 1.34 fold enrichment (6-mer frequency, TF over GST control) in test [16]; 1.31 fold enrichment (6-mer frequency, TF over GST control) in [17]; 1.5 fold enrichment (6-mer frequency, TF over GST control) in test [18].
